Records with an inconclusive call do not appear. Activity calls are given as the source filed them. Unless noted, calls come from the whole dose curve; as a rule, active = well fitted curve in the direction sought with a large enough effect; inconclusive = small, poorly fitted or top-dose-only effect, or another doubt; inactive = no such curve, though single readings can be large; an effect the other way counts as inactive or inconclusive.
Legend:
[1] = qHTS to identify inhibitors of the type 1 interferon - major histocompatibility complex class I in skeletal muscle: primary screen against the NCATS Pharmaceutical Collection (AID 1347407);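 note: luminescence of HiBiT knocked into endogenous HLA-B as interferon-induced MHC class I level; % is set by controls: 0 for no effect and ±100 for the full control effect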
Procedure, shortened: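 HLA-B HiBiT myoblasts, dexamethasone-free growth medium + 4 ng/ml IFN-b; compounds pinned 1 h after seeding, […] from 46 uM; 24 h, 37 C, 5% CO2; lytic HiBiT detection, 10 min RT, luminescence.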

[2] = qHTS to identify inhibitors of the type 1 interferon - major histocompatibility complex class I in skeletal muscle: primary screen against the NCATS Mechanism Interrogation Plate v5.0 (MIPE) Libary (AID 1347411);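 note: plate controls were vehicle for no effect and reference inhibitor for full effect; nearly all actives have a fitted effect of over 65% in size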
Procedure, shortened: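 Immortalized human C25cl48 myoblasts with HiBit knocked into endogenous HLA-B*08:01 were stimulated with 4.0 ng/ml IFN-beta and exposed to compounds (11-point 1:3 titration, top 46 uM final) for 24 hrs at 37 C; HiBiT lytic luminescence measured.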

[3] = biological target: Protein phosphatase 1D (Homo sapiens) (UniProt O15297); assay: RapidFire Mass Spectrometry qHTS Assay for Modulators of WT P53-Induced Phosphatase 1 (WIP1) (AID 1347424);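 note: amount of dephosphorylated VEPPL-S-QETFS peptide product formed by WIP1; series mostly up to about 63 µM; plate controls were DMSO wells for no effect and GSK830371 inhibitor control at 10 µM for full effect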
Procedure, shortened: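 WIP1 (10 nM final) was preincubated 1 h at room temperature with compounds in Tris-HCl pH 7.5, 30 mM MgCl2, TCEP, EGTA, BSA; 2 uM VEPPL-pS-QETFS phosphopeptide was added for 5 min, quenched with formic acid, and dephosphorylated product quantified by RapidFire MS.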

[4] = Primary qHTS for inhibitors of La Crosse Virus (LACV) - induced cell death in SH-SY5Y cells (AID 1508616);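 note: top concentration of the series differs between compounds; 0% = infected DMSO wells and 100% = uninfected DMSO wells; higher means more rescue of cells from virus-induced death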
Procedure, shortened: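 Luminescent ATP readout (ATPLite 1step, 5 min room temperature) measured rescue from LACV-induced death after 6 days of infection at 0.01 MOI; normalized to infected DMSO wells and uninfected DMSO wells.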

[5] = biological target: Calcium and integrin-binding protein 1 (Homo sapiens) (UniProt Q99828); assay: Primary qHTS for Identification of Calcium Integrin Binding Protein 1 (CIB1) Competitor (AID 1508620);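 note: GST tagged CIB1 binding a fluorescein labelled alphaIIb integrin peptide tracer; top concentration of the series differs between compounds; % is set by controls: 0 for no effect and ±100 for the full control effect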
Procedure, shortened: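 Fluorescence polarization competition: CIB1-GST (1 uM final) preincubated with compound 15 min at room temperature, then FITC-labeled alphaIIb peptide (100 nM final) added for another 15 min. Polarization read at Ex 480/Em 540.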

[6] = Primary qHTS for small molecule stabilizers of the endoplasmic reticulum resident proteome: Secreted ER Calcium Modulated Protein (SERCaMP) assay (AID 1508630); note: % is set by controls: 0 for no effect and ±100 for the full control effect
Procedure, shortened: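 GLuc-SERCaMP-expressing SH-SY5Y cells, pretreated 16 h with compound, are challenged with thapsigargin to empty ER calcium stores; after 4 h, coelenterazine is added directly to the medium and luminescence is imaged.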

[7] = A High-Content qHTS Against Drug Library for the Identification of Small Molecules that Inhibit DYT1 Early Onset Primary Dystonia-Associated Cell Pathology (AID 1645839; calls by dose curve; note: series mostly up to about 46 µM)
Procedure, shortened: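 Readout: %pathology, the punctate EGFP-TorsinA distribution from imaging, as the primary channel and cell count as the toxicity counterscreen. HEK293 Flp-In cells expressing delE TorsinA were induced with tetracycline and treated with compound for 48 h.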

[8] = biological target: Cytochrome P450 2D6 (Homo sapiens) (UniProt P10635); assay: Cytochrome P450 family 2 subfamily D member 6 (CYP2D6) small molecule antagonists: luciferase biochemical (cell-free) qHTS assay (AID 1645840; active = well fitted curve in the direction sought with a large enough effect in the repeat runs; an effect the other way counts as inactive or inconclusive; note: nearly all actives have a fitted effect of over 55% in size; note: potency is the fitted concentration of half-maximal effect)
Procedure, shortened: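 P450-Glo luminescent screen: recombinant CYP2D6 enzyme–proluciferin substrate mix preincubated with compound 10 min at room temperature, then NADPH regeneration added for 1 h at room temperature. Detection reagent added for 20 min; luciferin light read as relative luminescence units.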

[9] = biological target: Protein phosphatase 1D (Homo sapiens) (UniProt O15297); assay: Rhodamine-PBP qHTS Assay for Modulators of WT P53-Induced Phosphatase 1 (WIP1) (AID 1347425); note: % of control where 0% means no effect
Procedure, shortened: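 Read-out: Rhodamine-PBP fluorescence (ex 525/em 598 nm) for released Pi, read each minute for 11 min after adding 10 uM VEPPL-pS-QETFS; signal taken as f1 minus pre-substrate f0. Enzyme 5 nM WIP1 with 1 hr room-temperature compound preincubation.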

[10] = Confirmatory qHTS for small molecule stabilizers of the endoplasmic reticulum resident proteome: Secreted ER Calcium Modulated Protein (SERCaMP) assay (AID 1508628); note: potency is the fitted concentration of half-maximal effect; nearly all actives have a fitted effect of over 40% in size
Procedure, shortened: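 We seeded SH-SY5Y-GLuc-SERCaMP cells, added compounds (three concentrations in the primary run, eleven up to 76.6 uM in confirmation), incubated 16 h, depleted ER calcium with thapsigargin, and read luciferase 4 h later.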

[11] = Cell Viability qHTS for small molecule stabilizers of the endoplasmic reticulum resident proteome (AID 1508629); settings: cell viability counter-screen, 100 nM thapsigargin for final 4 h;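 note: compound exposure about 46 h in total before the viability read; % is set by controls: 0 for no effect and ±100 for the full control effect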
Source text: Assay Provider: Brandon K. Harvey Ph.D.
National Institute on Drug Abuse, National Institutes of Health, Baltimore, MD
Endoplasmic reticulum (ER) dysregulation is associated with human pathologies including neurodegenerative, cardiovascular, muscular, and diabetic conditions. Maintenance of ER calcium is critical for functions of the ER and its depletion can lead to loss of ER resident proteins, in a process termed exodosis. Therapeutic compounds capable of attenuating the redistribution of ER proteins under pathological conditions may slow or stop disease progression. To identify such compounds, we performed a quantitative high-throughput screen (qHTS) using the SERCaMP assay, which monitors secretion of ER resident proteins triggered by calcium depletion.
SERCaMP was initially developed as a reporter of ER calcium homeostasis using a Gaussia luciferase with a modified signal peptide and carboxy-terminus (GLuc-SERCaMP), modifications that confer secretion of the reporter in response to ER calcium depletion (Henderson et al., 2014). The assay was used to screen 9,501 compounds, including a collection of drugs approved by the FDA (US), EMA (EU), NHI (Japan), and HC (Canada) regulatory agencies (Huang et al., 2011). Since the SERCaMP reporter reflects the exodosis phenomenon (Trychta et al., 2018a), compounds identified in the screen have the potential to prevent exodosis by different mechanisms such as stabilizing ER calcium or augmenting ERS retrieval.
1. Henderson, M.J., Wires, E.S., Trychta, K.A., Richie, C.T., and Harvey, B.K. (2014). SERCaMP: a carboxy-terminal protein modification that enables monitoring of ER calcium homeostasis. Mol Biol Cell 25, 2828-2839.
2. Huang, R., Southall, N., Wang, Y., Yasgar, A., Shinn, P., Jadhav, A., Nguyen, D.T., and Austin, C.P. (2011). The NCGC pharmaceutical collection: a comprehensive resource of clinically approved drugs enabling repurposing and chemical genomics. Sci Transl Med 3, 80ps16.
3. Trychta, K.A., Back, S., Henderson, M.J., and Harvey, B.K. (2018a). KDEL Receptors Are Differentially Regulated to Maintain the ER Proteome under Calcium Deficiency. Cell Rep 25, 1829-1840 e1826.
SEQUENCE No. (1, 2, 3, etc.); […] (e.g., Cells, Incubation, Reagent, etc.); VALUE and DESCRIPTION.
1; Reagent; 5 uL; 1000 SH-SY5Y cells per wells
3; Compound; 23 nL; Control inhibitor / compound library
5; Reagent; 100 nM; Thapsigargin
7; Reagent; 5 uL; CellTiter-Glo (Promega)
8; Time; 10 min; room temperature
9; Detection; Luminescence; ViewLux imaging system
NOTES (numbers refer to sequence above)
1; SH-SY5Y human neuroblastoma cells stably expressing GLuc-SERCaMP (SH-SY5Y-GLuc-ASARTDL) cells were seeded in 1,536 well white tissue culture treated plates (Corning, Cat# 7464) in DMEM-high glucose-sodium pyruvate (ThermoFisher Scientific, Cat #10569) supplemented with 10% bovine growth serum (Hyclone), 10 U/ml penicillin (Gibco), 10 ug/ml streptomycin (Gibco), and 20 mM HEPES.
2; Assay plates were incubated for 5 hr at 37C in a humidified incubator containing 5% CO2.
3; qHTS libraries (23 nl, final concentrations of 1.53 uM, 7.67 uM, 38.3 uM) or controls (neutral control: DMSO, positive control: dantrolene) were added using a Kalypsis pin-tool Robotic System equipped with 1536 pinheads.
4; Cells were then incubated for 42 hours at 37C, 5% CO2. […]
7; Cell viability was measured using the CellTiter-Glo Luminescent Cell Viability Assay (Promega). […]
9; Luminescence was measured using a ViewLux CCD imaging system (Perkin Elmer) equipped with clear filters.

Chain of Calcium and integrin-binding protein 1 (Homo sapiens) (Q99828 whole entry, looked up): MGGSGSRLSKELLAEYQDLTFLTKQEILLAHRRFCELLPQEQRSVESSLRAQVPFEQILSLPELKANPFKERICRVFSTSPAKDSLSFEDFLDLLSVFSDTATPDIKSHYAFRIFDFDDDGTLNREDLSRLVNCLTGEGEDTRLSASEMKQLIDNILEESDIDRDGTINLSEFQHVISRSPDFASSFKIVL
Chain of Protein phosphatase 1D (Homo sapiens) (O15297 whole entry, looked up): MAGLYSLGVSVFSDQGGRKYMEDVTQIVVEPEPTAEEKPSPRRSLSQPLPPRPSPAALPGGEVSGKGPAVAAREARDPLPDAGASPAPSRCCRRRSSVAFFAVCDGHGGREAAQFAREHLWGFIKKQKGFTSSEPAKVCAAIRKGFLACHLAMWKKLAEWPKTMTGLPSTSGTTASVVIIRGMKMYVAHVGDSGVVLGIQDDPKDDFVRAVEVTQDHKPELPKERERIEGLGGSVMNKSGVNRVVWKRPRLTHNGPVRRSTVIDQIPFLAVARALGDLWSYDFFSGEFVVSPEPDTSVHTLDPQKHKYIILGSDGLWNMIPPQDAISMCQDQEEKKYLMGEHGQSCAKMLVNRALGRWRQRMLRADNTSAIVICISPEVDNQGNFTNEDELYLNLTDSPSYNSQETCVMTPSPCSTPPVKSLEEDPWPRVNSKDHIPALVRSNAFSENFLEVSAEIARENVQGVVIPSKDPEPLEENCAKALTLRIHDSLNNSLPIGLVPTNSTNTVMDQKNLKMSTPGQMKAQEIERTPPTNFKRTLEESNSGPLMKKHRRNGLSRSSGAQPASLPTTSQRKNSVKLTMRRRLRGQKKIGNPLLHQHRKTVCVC
Chain of Cytochrome P450 2D6 (Homo sapiens) (P10635 whole entry, looked up): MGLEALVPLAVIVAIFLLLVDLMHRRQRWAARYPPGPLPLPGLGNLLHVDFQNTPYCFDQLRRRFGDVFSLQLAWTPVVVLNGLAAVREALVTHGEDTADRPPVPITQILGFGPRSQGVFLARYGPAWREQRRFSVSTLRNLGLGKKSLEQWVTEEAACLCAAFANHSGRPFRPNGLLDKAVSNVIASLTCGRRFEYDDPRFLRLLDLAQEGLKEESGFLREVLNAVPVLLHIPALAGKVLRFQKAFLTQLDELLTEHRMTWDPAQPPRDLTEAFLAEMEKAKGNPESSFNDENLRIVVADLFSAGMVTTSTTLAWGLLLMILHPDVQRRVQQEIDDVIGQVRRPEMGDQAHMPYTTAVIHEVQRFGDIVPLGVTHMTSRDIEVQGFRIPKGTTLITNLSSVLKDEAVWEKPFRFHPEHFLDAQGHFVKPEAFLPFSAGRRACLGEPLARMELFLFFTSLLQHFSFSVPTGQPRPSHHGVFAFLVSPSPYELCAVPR

O=c1[nH]c(=O)n([C@H]2C[C@H](O)[C@@H](CO)O2)cc1I
inactive: outcome [1] | outcome [2] | outcome [3] | outcome [4] | outcome [5] | outcome [6] | Potency [7] | Potency [8]

CC(C)(C)C(=O)OCOC(=O)[C@@H]1N2C(=O)[C@@H](NC(=O)[C@H](N)c3ccccc3)[C@H]2SC1(C)C
inactive: outcome [1] | outcome [3] | outcome [9] | outcome [4] | outcome [5] | outcome [6] | Potency [7] | Potency [8]

CCCCCOC(=O)Nc1nc(=O)n([C@@H]2O[C@H](C)[C@@H](O)[C@H]2O)cc1F
inactive: outcome [1] | outcome [2] | outcome [3] | outcome [9] | outcome [4] | outcome [5] | Potency [7] | Potency [8]

CC(=O)N[C@@H](CC(C)C)C(=O)O
inactive: outcome [1] | outcome [3] | outcome [9] | outcome [4] | outcome [5] | outcome [6] | Potency [7]

Cc1cc(OI)c(C(C)C)cc1-c1cc(C(C)C)c(OI)cc1C
inactive: outcome [1] | outcome [3] | outcome [9] | outcome [4] | outcome [5] | outcome [6] | Potency [7]

C/C(=C(\CCO)SS/C(CCO)=C(\C)N(C=O)Cc1cnc(C)nc1N)N(C=O)Cc1cnc(C)nc1N
inactive: outcome [1] | outcome [3] | outcome [9] | outcome [4] | outcome [5] | outcome [6] | Potency [7]

CN[C@@H]1[C@H](O)[C@H](NC)[C@H]2O[C@@]3(O)C(=O)C[C@@H](C)O[C@H]3O[C@@H]2[C@H]1O
inactive: outcome [1] | outcome [3] | outcome [9] | outcome [4] | outcome [5] | outcome [6] | Potency [7]

CN/C(=C\[N+](=O)[O-])NCCSCc1csc(CN(C)C)n1
inactive: outcome [1] | outcome [3] | outcome [9] | outcome [4] | outcome [5] | outcome [6] | Potency [7] | Potency [8]

Cc1c(Cn2ccnc2)c2ccccc2n1CCC(=O)O
inactive: outcome [1] | outcome [3] | outcome [9] | outcome [4] | outcome [5] | outcome [6] | Potency [7]

OCCN1C[C@H](O)[C@@H](O)[C@H](O)[C@H]1CO
inactive: outcome [1] | outcome [2] | outcome [3] | outcome [9] | outcome [4] | outcome [5] | outcome [6] | Potency [7] | Potency [8]

CCOc1ccccc1O[C@H](c1ccccc1)[C@H]1CNCCO1
active: Potency [10] 22.4 µM
inactive: outcome [1] | outcome [3] | outcome [9] | outcome [4] | outcome [5] | max response [11] 9.87% | Potency [7]

CC(=O)NCc1c(I)c(NC(C)=O)c(I)c(C(=O)O)c1I
inactive: outcome [1] | outcome [3] | outcome [9] | outcome [4] | outcome [5] | outcome [6] | Potency [7]

COC(=O)c1ccccc1C(=O)c1ccc(OCCN2CCCCC2)cc1
inactive: outcome [1] | outcome [3] | outcome [9] | outcome [4] | outcome [5] | outcome [6] | Potency [7]
active: Potency [8] 11 µM

Cc1onc(-c2ccccc2)c1-c1ccc(S(N)(=O)=O)cc1
inactive: outcome [1] | outcome [2] | outcome [3] | outcome [9] | outcome [4] | outcome [5] | outcome [6] | Potency [7]
